HCMV antiviral – blocks human cytomegalovirus replication | HFF cells, HCMV-luciferase reporter, 72 h; stronger effect = lower value | activity change, negative = inhibition, % at 57.5 µM | 410,000 tested, 4.5% active; in the data active = activity change below about -60%; inconclusive = no clear call, values can overlap the other calls; inactive = above about -39%; note: % is set by controls: 0 for no effect and ±100 for the full control effect
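Human foreskin fibroblasts infected with luciferase-reporter HCMV at MOI 1 PFU/cell, compounds at two doses. Luciferase measured 72 h post infection; normalized to buffer-only basal and Salinomycin (10uM) controls.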
FMDV inh – antivirals against foot and mouth disease virus; FMDV antiviral cell-based qHTS; Potency, µM (top dose mostly 57.9 µM), inactives show at the top dose activity change, negative = inhibition, hits mostly inhibitors; 410,000 tested, 1.2% active; AID 1159524; calls by dose curve; tested in HEK293T cells; note: read-out not given here; potency is the fitted concentration of half-maximal effect; % is set by controls: 0 for no effect and ±100 for the full control effect; nearly all actives have a fitted effect of over 45% in size
HCV inhibitor – HCV inhibition; Potency, µM (titrated, usually from 41.8 µM), for inactives: at the highest dose activity change, negative = inhibition, actives largely listed as inhibitors; AID 651820; Huh7.5.1 HCVcc-Cre infection, luciferase reporter, 44 h; 340,000 tested, 3.4% active; active = well fitted inhibition curve with a large enough effect; inconclusive = small, poorly fitted or top-dose-only effect, or another doubt; inactive = no such curve, though single readings can be large or run the other way; note: potency is the fitted concentration of half-maximal effect; % is set by controls: 0 for no effect and ±100 for the full control effect
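Whole-lifecycle infectious HCVcc-Cre system; cells 1,000/well, compound then virus (~0.5 moi) added 4 h after plating, 44 h culture. Luciferase read 15 sec following 15 min substrate incubation, room temp.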
LASV entry inh – inhibitors of Lassa virus binding or cell entry | Lassa virus pseudotype entry inhibition, cell reporter | Potency, µM (highest dose often 37.9 µM), for inactives: at the highest dose activity change, negative = inhibition, usual class: inhibitors | 300,000 tested, 1.2% active; calls by dose curve; tested in HEK293 cells; note: potency is the fitted concentration of half-maximal effect; % is set by controls: 0 for no effect and ±100 for the full control effect; nearly all actives have a fitted effect of over 50% in size
Marburg entry inh – blocks Marburg virus binding to or entry into cells. Marburg virus pseudotyped entry inhibition, cell reporter. Potency, µM (top dose mostly 37.8 µM), without a hit: top-dose activity change, negative = inhibition, hits mostly inhibitors. 300,000 tested, 1.8% active. AID 540276; calls by dose curve; tested in HEK293 cells; note: potency is the fitted concentration of half-maximal effect; % is set by controls: 0 for no effect and ±100 for the full control effect
SARS PLpro yeast – inhibitors of SARS-CoV papain-like protease in yeast | Potency, µM (series often up to 32.9 µM), without a hit: at the top dose activity, positive = growth rescue, actives largely listed as activators | S. cerevisiae expressing SARS-CoV PLpro, growth rescue | 330,000 tested, 0.19% active | AID 485353; calls by dose curve; note: potency is the fitted concentration of half-maximal effect; 0% is about no effect; nearly all actives have a fitted effect of over 55% in size
* hit, by the source's call; ? = inconclusive; . = no result given; + = active, no number; [ ] = dose if it differs, or a comment. Compounds with a hit are over-represented: about 8% of the library has one in this group of screens.

SMILES	HCMV antiviral	FMDV inh	HCV inhibitor	LASV entry inh	Marburg entry inh	SARS PLpro yeast
CC(C)CCCN1CCN=C1N(C)C	-74*	-10%	13%	.	.	-1%
O=C(NC(=S)Nc1cc(Cl)ccc1O)c1cccc(Br)c1	?	43%	11µM*	.	.	0%
O=C(c1ccco1)N1CCC[C@@]2(CCN(Cc3ccccc3)C2)C1	.	-4%	.	.	.	.
CC(C)Sc1cc(N2CCOCC2)nc(-c2ccccc2)n1	?	?	13µM*	2%	-24%	-2%
CC(NC(=O)c1cc([N+](=O)[O-])cc([N+](=O)[O-])c1)C1CC2CCC1C2 (stereo unspecified)	14	-23%	-28%	-12%[46.1 µM]	?	-30%
CCOCCCNC(=O)c1ccc2c(c1)ncn2-c1ccc(CC)cc1	-64*	10%	-11%	.	.	-4%
Cc1ccc(C)c(CC(=O)N2CCCC(c3cc(C(=O)NCc4cccnc4)no3)C2)c1 (stereo unspecified)	13	?	.	.	.	.
CCCC(C)(C)C(=O)N1CCC1(C)C(=O)Nc1ccc(OC)c(OC)c1 (stereo unspecified)	-15	-16%	.	.	.	.
O=C(CCN1C(=O)/C(=C\c2ccccc2)SC1=S)NNC(=O)c1ccncc1	-35	-19%	18%	.	.	0%
Cc1cc(C(=O)OCC(=O)Nc2cc(S(=O)(=O)N(C)C)ccc2C)c2ccccc2n1	-21	16µM*	20%	6%	-17%	1%
COC(=O)C1=C(C(=O)OC)[C@@H]2N(C)c3ccc(OC)cc3[C@@]23C[C@@H](C(=O)OC)N(C(=O)NC2CCCCC2)C3=N1	-26	-6%	6%	.	.	.
COc1cc(/C=C2\COC/C(=C\c3cc(OC)c(OC)c(OC)c3)C2=O)cc(OC)c1OC	-98*	3.5µM*	1µM*	?	?	1%
Cc1ccc([C@H]2/C(=C(\O)c3cnn(-c4ccccc4)c3C)C(=O)C(=O)N2CCN2CCOCC2)o1	.	.	.	.	10%	.
Cc1cccc(S(=O)Cc2ccc(C(=O)NC3CCCCCC3)o2)c1 (stereo unspecified)	11	-3%	.	-20%[46.1 µM]	.	.
O=C(CSc1nc2ccc([N+](=O)[O-])cc2[nH]1)NC1CCCCCC1	13	5.6µM*	14µM*	-24%	?	-22%
CCCCNC(=O)c1sc2ncnc(NCC3CCCO3)c2c1C (stereo unspecified)	.	1%	.	.	.	.
NC1=NC[C@H](CC2CCCCC2)N1CCc1cc(C(F)(F)F)cc(C(F)(F)F)c1	-100*	?	7%	.	.	-7%
CC(C)CCn1c(-c2nonc2N)nc2ccccc21	?	-1%	11µM*	-23%	?	-9%
CCc1nc2c(OCc3ccc4c(c3)OCO4)cccn2c1N(C=O)Cc1ccc(OC)cc1	16	-3%	.	.	.	.
COc1ccc(N=Nc2ccc(O)c3ncccc23)cc1	+	2%	?	.	.	2%
CCN1C(=O)C(c2nnnn2-c2c(C)cccc2C)N(CCc2ccccc2)C1=O (stereo unspecified)	-8	.	.	.	.	.
COc1ccc(Oc2nc(C)nc3c2oc2ccccc23)cc1	-68*	?	8.9µM*	?	?	8%
CCOC(=O)C(CNc1ccc(O)cc1)NC(=O)c1ccccc1 (stereo unspecified)	-5	.	.	.	.	.
NS(=O)(=O)c1ccc(NC(=O)COC(=O)c2ccc([N+](=O)[O-])s2)cc1	0	10%	-12%	.	.	0%
CN(Cc1ccccc1)CC(O)COc1ccc(CNCc2ccc(Cl)s2)cc1 (stereo unspecified)	?	-14%	?	?	2.5µM*	0%
O=C(c1ccc(Nc2nc3ccccc3n3nnnc23)cc1)N1CCN(c2ccc(F)cc2)CC1	-11	-8%	.	-11%[46.1 µM]	29%[46.1 µM]	.
Cc1ccccc1NC(=O)c1cc2sccc2n1Cc1ccc(F)cc1	-14	2%	.	3%[46.1 µM]	?	.
COC(=O)c1ccc(OC)c(CN2CCCN(Cc3ccc(F)cc3)S2(=O)=O)c1	?	-21%	?	?	?	1%
